For 45 compounds, inhibition results are on record in PubChem BioAssay AID1009 (NMMLSC, 2008).

Among all 190,000 compounds or so, about 200 (0.11%) were called active. No stated cut-off is given here; in the data, active means inhibition above about 40%. What follows is part of a selection rich in actives, with near analogues and random picks from the rest.

Sequence of Induced myeloid leukemia cell differentiation protein Mcl-1 (Homo sapiens) (Q07820 whole entry, looked up): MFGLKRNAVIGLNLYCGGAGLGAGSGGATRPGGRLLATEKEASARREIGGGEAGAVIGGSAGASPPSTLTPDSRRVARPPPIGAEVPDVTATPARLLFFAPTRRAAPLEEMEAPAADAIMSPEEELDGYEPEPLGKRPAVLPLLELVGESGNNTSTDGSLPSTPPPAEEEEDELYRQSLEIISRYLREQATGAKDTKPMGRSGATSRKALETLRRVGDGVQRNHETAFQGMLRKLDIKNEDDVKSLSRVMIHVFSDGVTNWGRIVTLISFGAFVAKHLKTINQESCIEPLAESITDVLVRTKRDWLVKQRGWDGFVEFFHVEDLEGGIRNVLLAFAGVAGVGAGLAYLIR

This assay has as its target Induced myeloid leukemia cell differentiation protein Mcl-1 (Homo sapiens) (UniProt Q07820). Put plainly: Mcl-1/Bim interaction disruptors – biochemical, bead-based flow cytometry, multiplex, primary screen (AID 1009).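 Further: 0% = no compound tracer wells and 100% = peptide blocker.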 Conditions: Bim peptide-Mcl-1 binding, at 10 µM, hits give high values. On the technique in general: Flow cytometry measures light scatter and fluorescence of single cells or particles in a stream.
For `O=C(CCN1C(=O)c2ccccc2C1=O)C1=NN[C@@H]2C(=O)N(c3ccc(F)cc3)C(=O)[C@H]12`, the inhibition was -3% (inactive).

In the case of `O=C(N/N=C/c1cc([N+](=O)[O-])ccc1O)/C(=C\c1cccs1)NC(=O)c1ccccc1`, the inhibition is 0% (inactive).

As to `COc1ccc(S(=O)(=O)NC(C)C)cc1C(=O)NC1CCCCC1`, the inhibition was -1% (inactive).

For `Cc1cccc(C(=O)OCC(=O)NCC(C)C)c1O`, the inhibition was 4% (inactive).

As for `S=c1[nH]cc(-c2ccc(Cl)cc2)n1-c1ccccc1`, the inhibition was 3% (inactive).

As to `CCN1CCN(C(=O)CN(C)S(=O)(=O)c2ccc3ccccc3c2)CC1`, the inhibition was 0% (inactive).

On to `Cc1ccc2c(c1)C1CN(C)CCC1N2C(=S)Nc1ccc(OC(F)F)cc1` (stereo not given), for which the inhibition was -1% (inactive).

In the case of `COCCCNC(=S)N1CCCC(c2nc3cc(C)c(C)cc3[nH]2)C1` (stereo not given), the inhibition was 6% (inactive).

With `CC/C(=N\NC(=S)NC(C)C)c1ccc(OC(F)F)cc1`, the inhibition was -2% (inactive).

Regarding `COC(=O)C1=C(C)N(C(C)c2ccccc2)C(=O)/C1=C\c1ccco1` (stereo not given), the inhibition is -2% (inactive).

Turning to `Nc1[nH][nH]c(=O)c1N=Nc1ccc2c(c1)OCO2`, the inhibition was 0% (inactive).

As for `O=C(O)c1ccc2c3c(cccc13)C(=O)N(OS(=O)(=O)c1ccccc1)C2=O`, the inhibition was 1% (inactive).

Take `O=C(c1ccc(OC2CCN(Cc3ccccn3)CC2)cc1)N1CCCCCC1`: the inhibition was -4% (inactive).

On to `O=C(O)Cc1ccc(NCc2ccccc2Cl)cc1`, for which the inhibition was -2% (inactive).

For the compound `CC(=O)Nc1ccc(S(=O)(=O)N(C)c2ccc(OCC(=O)OCC(=O)N3CCCCC3)cc2)cc1`, the inhibition is -2% (inactive).

In the case of `CCO[C@H]1OC(C(=O)N2CCCCCCC2)=C[C@@H](c2ccc(C(F)(F)F)cc2)[C@@H]1CCCO`, the inhibition is -4% (inactive).

`COCC1CCCN(Cc2cn[nH]c2-c2cc3ccccc3o2)C1` (stereo not given): the inhibition is -3% (inactive).

With `COC(=O)c1cc(NC(=O)c2cccnc2)ccc1N1CCOCC1`, the inhibition was -2% (inactive).

In the case of `Cc1cc(NC(=O)CN2C(=O)NC(CCc3ccccc3)C2=O)no1` (stereo not given), the inhibition was -1% (inactive).

For `O=C(/C=C/c1cnc2ccccc2n1)NC1CCCCCC1`, the inhibition was -22% (inactive).

In the case of `O=C(/C=C/c1ccc(Cl)cc1)N1CCN(c2ccccc2[N+](=O)[O-])CC1`, the inhibition was -1% (inactive).

For `COc1cc(NC(=O)COC(=O)c2cnc(C)cn2)c(C)cc1[N+](=O)[O-]`, the inhibition was 0% (inactive).

For `COc1ccc(CN(C)C(=S)Nc2ccc(Cl)cc2Cl)cc1`, the inhibition is 1% (inactive).

For the compound `COc1cccc(CNC(=O)c2n[nH]c3ccccc23)c1`, the inhibition is 0% (inactive).

As to `CCOC(=O)N1CCC(NC(=O)COc2cc(=O)n(C)c3ccccc23)CC1`, the inhibition is -1% (inactive).

As to `C/C(=N/OC(=O)c1c(-c2c(F)cccc2Cl)noc1C)c1cnccn1`, the inhibition was -2% (inactive).

Turning to `Cc1ccc(C(=O)O)cc1N1C(=O)CCCC1=O`, the inhibition was 0% (inactive).

Take `CN1CCN(CCNC(=O)Nc2ccc([N+](=O)[O-])cc2)CC1`: the inhibition is -3% (inactive).

`Cc1cc(C)n2nc(SCC(=O)NC(=O)NCc3ccco3)nc2n1`: the inhibition was 0% (inactive).

In the case of `C#CCOCCOCCOCCNc1nc(N2CCN(C(=O)[C@H](CCC(=O)O)n3cc(C(N)CO)nn3)CC2)nc(N2CCN(C(=O)[C@H](Cc3ccc(O)cc3)n3cc(C(N)[C@H](C)CC)nn3)CC2)n1` (stereo not given in full), the inhibition is 0% (inactive).

On to `Fc1ccccc1CNC(=S)Nc1ccc(Cl)cc1`, for which the inhibition is -14% (inactive).

Turning to `Cc1nnsc1C(=O)N/N=C/c1cccc(C(F)(F)F)c1`, the inhibition was -2% (inactive).

Consider `O=C(c1ccc(F)cc1)N1CCC(n2nnc3ccccc32)CC1`, for which the inhibition was -2% (inactive).

On to `COc1ccccc1CNS(=O)(=O)c1ccc(C)cc1`, for which the inhibition is -2% (inactive).

With `Oc1ccc(-c2nncn2-c2ccccc2)cc1`, the inhibition was 0% (inactive).

`CCCCC(CC)CNC(=O)C(=O)C1C(=O)Nc2ccccc21` (stereo not given): the inhibition is -2% (inactive).

Take `COc1ccc(Cl)cc1N(CC(=O)N/N=C/c1ccc(OCC(N)=O)cc1)S(C)(=O)=O`: the inhibition is 1% (inactive).

Regarding `O=C(NCc1ccc(F)cc1)C(c1ccccc1)N(C(=O)c1csnn1)C1CC1` (stereo not given), the inhibition was -1% (inactive).

As to `C=CCN(Cc1nc(-c2cc(OC)c3c(c2)OCO3)oc1C)C1CCS(=O)(=O)C1` (stereo not given), the inhibition was -1% (inactive).

`COc1cc(C2OC(c3cc(OC)c(OC)c(OC)c3)C(C)C2C)cc(OC)c1OC` (stereo not given): the inhibition is 0% (inactive).

With `Cc1ccc(S(=O)(=O)NCCC(c2ccccc2)c2ccccc2)cc1C(=O)O`, the inhibition is 1% (inactive).

In the case of `COc1ccc(N(CC(=O)Nc2ccc(C)cc2C)S(=O)(=O)c2ccccc2[N+](=O)[O-])c(OC)c1`, the inhibition was 4% (inactive).

As for `Cc1n[nH]c(=O)nc1N/N=C/c1cccs1`, the inhibition is -1% (inactive).

`CC1(C)CC(=O)C(CC(=O)N2CCC(Cc3ccccc3)CC2)C(=O)C1`: the inhibition was 1% (inactive).

For `Cc1ccc(Cl)cc1NC(=O)c1ccccn1`, the inhibition was -2% (inactive).

By inhibition is commonly meant the change of the read-out against control, counted positive when it falls.
